Measurements taken from PubChem BioAssay.
The source made the active and inactive calls. Unless noted, no rule for the calls is given here.

Assays:
[1] = system: Wnt5a (protein binding on small-molecule microarray); assay: small molecules binding Wnt5a protein – biophysical, small-molecule microarray, 635/667 nm fluorescence, primary screen (AID 1142); details: 635 nm fluorescence, higher = more signal;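 also: fluorescence read at 667 nm with signal to noise per printed feature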
[2] = ATP-based viability of Huh7 replicon cells – cell-based, CellTiter-Glo luminescence, basal, 48 h, cytotoxicity control for HCV replication inhibitor project, primary screen (AID 1143); details: higher = more signal, called active from +8 up or from −8 down;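 also: Huh7 hepatoma cells carrying a hepatitis C replication reporter with no stimulus; test concentration not given here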
[3] = Pseudomonas biofilm growth suppression – PAO1 strain, BacTiter-Glo luminescence, LB-PBS, primary screen (AID 1144); details: P. aeruginosa PAO1 biofilm, 12 h, higher = more signal
[4] = basal CRE-LacZ reporter activity in PC12 – cell-based, unstimulated, primary screen (AID 1145); details: no forskolin, luminescence, 4.5 h, higher = more signal, called active from +8 up or from −8 down
[5] = forskolin-driven CRE-LacZ activity in PC12 – cell-based, CRE-LacZ reporter, forskolin-stimulated, primary screen (AID 1146); details: luminescence, 4.5 h, higher = more signal, called active from +8 up or from −8 down;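 also: PC12 cells with 6xCRE LacZ reporter stimulated by forskolin 10 µM; beta-galactosidase reporter signal reflecting CREB driven transcription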
[6] = target: Streptavidin (Streptomyces avidinii) (UniProt P22629); assay: compounds binding control protein streptavidin – biophysical, small-molecule microarray, 635/667 nm fluorescence, artefact control for SMM compound annotation, primary screen (AID 1147); details: higher = more signal;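 also: signal reflects streptavidin binding to arrayed compounds as a control protein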
[7] = probe aInhba binding on compound microarray – biochemical, small-molecule microarray, 635/667 nm fluorescence, primary screen (AID 1148); details: higher = more signal;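 also: score merges 667nm spot fluorescence with signal-to-noise for antibody binding to printed compounds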
Torsin-1A (Homo sapiens) [8] = target: Torsin-1A (Homo sapiens) (UniProt O14656); assay: TOR1A wild-type binding on microarray – cell lysate, small-molecule microarray, lysate, 635/667 nm, primary screen (AID 1149); details: COS7 hTOR1A-WT lysate, 635 nm fluorescence, higher = more signal
Torsin-1A (Homo sapiens) [9] = target: Torsin-1A (Homo sapiens) (UniProt O14656); assay: torsin A mutant lysate binding on microarrays – cell lysate, small-molecule microarray, COS7 lysate, 635/667 nm fluorescence, primary screen (AID 1150); details: COS7 hTOR1A mutant lysate, 635 nm fluorescence, higher = more signal;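 also: score pools 667 nm emission and signal to noise measuring lysate protein binding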
[10] = system: Sonic hedgehog protein (Shh); assay: Sonic hedgehog microarray binding compounds – biochemical, small-molecule microarray, 635/667 nm fluorescence, primary screen (AID 1151); details: 635 nm fluorescence, higher = more signal;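 also: Shh protein binding to compounds spotted on small-molecule microarray slides; score combines spot fluorescence intensity with signal-to-noise across triplicate slides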

Streptavidin (Streptomyces avidinii), sequence (P22629 whole entry, looked up): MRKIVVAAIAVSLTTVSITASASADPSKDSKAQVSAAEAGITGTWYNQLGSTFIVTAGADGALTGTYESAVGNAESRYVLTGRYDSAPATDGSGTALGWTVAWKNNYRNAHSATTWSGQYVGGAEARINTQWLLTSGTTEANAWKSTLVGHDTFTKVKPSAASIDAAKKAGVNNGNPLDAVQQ
Torsin-1A (Homo sapiens), sequence (O14656 whole entry, looked up): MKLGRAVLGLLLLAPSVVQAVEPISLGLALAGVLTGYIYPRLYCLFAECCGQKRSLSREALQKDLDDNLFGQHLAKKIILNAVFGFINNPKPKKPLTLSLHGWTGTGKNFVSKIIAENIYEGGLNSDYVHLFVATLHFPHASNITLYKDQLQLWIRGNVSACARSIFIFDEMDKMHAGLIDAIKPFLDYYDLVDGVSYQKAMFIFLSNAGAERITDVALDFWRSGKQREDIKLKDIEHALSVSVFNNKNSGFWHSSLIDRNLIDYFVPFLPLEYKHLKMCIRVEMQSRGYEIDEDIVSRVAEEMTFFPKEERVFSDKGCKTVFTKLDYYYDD

Structure (SMILES) | composite z-score [1] | z-score [2] | z-score [3] | z-score [4] | z-score [5] | composite z-score [6] | composite z-score [7] | composite z-score (Torsin-1A (Homo sapiens) [8]) | composite z-score (Torsin-1A (Homo sapiens) [9]) | composite z-score [10]
CO[C@@H]1C=CCC(=O)N[C@@H](C)C(=O)OC[C@@H](NS(=O)(=O)c2ccc(C)cc2)[C@H](C)C=CCC(=O)OC[C@H]1C | -0.0979 | -1.03 (inactive) | 0.225 (inactive) | 0.155 (inactive) | -1.23 (inactive) | -0.536 | -0.304 | 0.527 | 0.514 | 1.08
O=C(NN=C1C[C@@H](O)[C@@H](O)[C@@H]2[C@@H]3C(=O)N(Cc4ccccc4)C(=O)[C@@H]3CC[C@H]12)OCc1ccccc1 | -0.014 | -0.575 (inactive) | -0.281 (inactive) | 0.0628 (inactive) | 0.401 (inactive) | -0.0198 | 0.0406 | 0.726 | 0.983 | 1.06
CC(=O)OC[C@H]1O[C@@H](ON=C(C)CCC(=O)OC[C@H]2O[C@H](C#Cc3ccccc3)C=C[C@@H]2Oc2ccc(C)cc2)[C@H](OC(C)=O)[C@@H](OC(C)=O)[C@@H]1OC(C)=O | 0.428 | -1.1 (inactive) | -0.238 (inactive) | 2.19 (inactive) | 0.725 (inactive) | 0.29 | -0.082 | 0.513 | 0.461 | 1.19
COC(=O)[C@H](C)NC(=O)CCC1CC(OC(=O)NCc2cccc3ccccc23)CC2(CCCC(COC(=O)NCc3cccc(C(F)(F)F)c3)O2)O1 (stereo not given in full) | 0.166 | -1.33 (inactive) | -1.07 (inactive) | -0.0755 (inactive) | -0.213 (inactive) | 0.925 | 0.444 | 0.241 | 0.225 | 1.04
O=C1[C@H]2[C@H]3[C@H](O)[C@H](O)CC(=NO[C@@H]4O[C@H](CO)[C@@H](O)[C@H](O)[C@H]4O)[C@@H]3CC[C@H]2C(=O)N1C1CCCCC1 | 0.258 | 0.0805 (inactive) | 0.577 (inactive) | 0.342 (inactive) | 0.758 (inactive) | 0.247 | 0.0342 | 0.603 | 0.0159 | 0.635
CC(C)=CCCC(C)=CCON=C1C[C@@H](O)[C@@H](O)[C@@H]2[C@@H]3C(=O)N(Cc4ccc5c(c4)OCO5)C(=O)[C@@H]3CC[C@H]12 | 0.352 | -1.61 (inactive) | 0.802 (inactive) | -0.295 (inactive) | 0.489 (inactive) | 0.133 | -0.0332 | 0.46 | 0.724 | 0.728
CON=C(C)CCN1CCCCc2nc(C)c(C)cc21 | 0.0272 | 0.559 (inactive) | -0.0896 (inactive) | 0.397 (inactive) | 1.13 (inactive) | -0.0284 | -0.0131 | 1.5 | 0.816 | 0.936
CCOC(=O)CCN1C(=O)[C@H]2[C@H]3[C@H](O)[C@H](O)CC(=NNC(=O)OCc4ccccc4)[C@H]3CC[C@H]2C1=O | 0.126 | -1.31 (inactive) | -0.326 (inactive) | 1.07 (inactive) | -0.253 (inactive) | -0.362 | -0.0781 | 1.95 | 2.44 | 0.968
CSCC[C@@H]1NC(=O)CC=C[C@@H](C)COC(=O)[C@H](C)COC1=O | 0.624 | -1.67 (inactive) | -1.66 (inactive) | 0.163 (inactive) | -0.925 (inactive) | -0.918 | -0.17 | 3.64 | 3.77 | 2.45
C[C@@H](c1ccccc1)N1C(=O)[C@H]2[C@H]3[C@H](O)[C@H](O)CC(=NOC[C@@H](O)COCc4ccco4)[C@H]3CC[C@H]2C1=O | -0.0017 | 0.523 (inactive) | 1 (inactive) | 1.5 (inactive) | 0.81 (inactive) | -0.304 | -0.253 | 3.17 | 2.95 | 1.65
C#CCCCON=C1[C@H]2CCn3c(=O)n([C@@H](CC)c4ccccc4)c(=O)n3[C@H]2[C@H](O)[C@@H]2O[C@H]12 | 0.352 | 0.222 (inactive) | 0.453 (inactive) | 1.15 (inactive) | 0.253 (inactive) | 0.017 | -0.045 | -0.0784 | 0.472 | 0.441
CCCNC(=O)OC[C@H]1O[C@H](CCON=C2C[C@@H](O)[C@@H](O)[C@@H]3[C@@H]4C(=O)N(CC)C(=O)[C@@H]4CC[C@@H]23)C=C[C@@H]1Oc1ccc(OC)cc1 | 0.0561 | -0.402 (inactive) | 1.08 (inactive) | 0.68 (inactive) | 0.23 (inactive) | 0.842 | 0.0256 | 0.509 | 0.43 | 1.33
C#CCCCON=C1[C@H]2CCn3c(=O)n(Cc4cc5c(cc4Cl)OCO5)c(=O)n3[C@H]2[C@H](O)[C@@H]2O[C@H]12 | 0.272 | 0.256 (inactive) | -0.55 (inactive) | -0.207 (inactive) | 0.959 (inactive) | 0.23 | -0.0375 | 0.0703 | 0.248 | 1.08
COC(=O)CC=C[C@@H](C)[C@@H](C=NOC[C@@H](O)[C@H]1O[C@@H]2OC(C)(C)O[C@@H]2[C@H]1O)OC | 0.183 | 0.559 (inactive) | 0.601 (inactive) | -0.0545 (inactive) | 0.0127 (inactive) | 0.271 | -0.149 | -0.104 | 0.162 | 0.867
COC(=O)C(C(=O)OC)C1CCCC(=O)C1 (stereo not given) | -0.155 | -0.509 (inactive) | -0.619 (inactive) | -0.886 (inactive) | -0.0388 (inactive) | 0.402 | -0.274 | 0.622 | 1.42 | 0.769
CC(=O)OC[C@H]1O[C@H](C#CCCc2ccccc2)C=C[C@@H]1OC(C)=O | -0.0248 | -1.42 (inactive) | 1.34 (inactive) | -0.339 (inactive) | 0.859 (inactive) | -0.0683 | -0.0719 | 0.27 | 0.553 | 1.52
C#CCCCON=C1C[C@@H](O)[C@@H](O)[C@@H]2[C@@H]3C(=O)N(C[C@@H]4CCCO4)C(=O)[C@@H]3CC[C@@H]12 | 0.195 | 0.0109 (inactive) | -0.164 (inactive) | 0.0687 (inactive) | 0.305 (inactive) | 0.269 | -0.142 | 0.308 | 0.28 | 0.305
COC(=O)CC=C[C@@H](C)[C@@H](C=NOC[C@@H](O)COCc1ccco1)OC | -0.302 | 0.545 (inactive) | 1.47 (inactive) | -1.05 (inactive) | -0.252 (inactive) | 0.457 | -0.214 | 3.02 | 2.69 | 1.99
C[C@]12CCC3c4ccc(OCC5CO5)cc4CCC3C1CC[C@@H]2O (stereo not given in full) | 0.201 | -1.78 (inactive) | -0.168 (inactive) | 2.75 (inactive) | 0.806 (inactive) | 0.699 | 0.0561 | 0.114 | 0.241 | -0.0357
COC(=O)[C@H](C)NC(=O)CCC1CC(OC(=O)NCc2ccc3c(c2)OCO3)CC2(CCCC(COC(=O)NCCc3ccc(Cl)cc3)O2)O1 (stereo not given in full) | -0.132 | 0.173 (inactive) | -0.0135 (inactive) | -0.526 (inactive) | 0.336 (inactive) | -0.334 | -0.159 | -0.157 | 0.193 | 0.579
CCN1C(=O)[C@H]2[C@H]3[C@H](O)[C@H](O)CC(=NO[C@@H](C)c4cc(-c5c(C)cc(C)cc5C)no4)[C@@H]3CC[C@H]2C1=O | 0.266 | -1.74 (inactive) | 0.847 (inactive) | 2.08 (inactive) | 0.205 (inactive) | 0.203 | 0.0756 | 1.22 | 1.33 | 1.15
Cc1cc2c(nc1C)CCCCN2CC(O)CN1CCCc2nc(-c3ccc(Br)cc3)ccc21 (stereo not given) | 0.0684 | 0.304 (inactive) | -0.708 (inactive) | 0.744 (inactive) | 0.597 (inactive) | 0.639 | 0.0541 | 0.0636 | 0.154 | 1.1
COCCNC(=O)OCC1CCCC2(CC(OC(=O)NCc3cccc4ccccc34)CC(CCC(=O)N[C@@H](C)C(=O)OC)O2)O1 (stereo not given in full) | 0.278 | -0.862 (inactive) | -0.496 (inactive) | 0.376 (inactive) | 1.47 (inactive) | 0.403 | -0.157 | 0.413 | 0.41 | 0.971
COc1ccc(O[C@H]2C=C[C@@H](c3ccccc3)O[C@@H]2CON=C2c3cc(OC)ccc3O[C@H](c3cccc(OC)c3)[C@H]2O)cc1 | 0.288 | -0.0115 (inactive) | -0.0389 (inactive) | 0.913 (inactive) | 0.411 (inactive) | 0.414 | -0.224 | 0.0513 | 0.37 | 0.105
